For 40 molecules, inhibition results are on record in PubChem BioAssay.

Values without a mark were called inactive. No rule for the calls is given here.

Pantothenate synthetase (Mycobacterium tuberculosis (strain ATCC 25618 / H37Rv)), sequence (P9WIL5 whole entry, looked up): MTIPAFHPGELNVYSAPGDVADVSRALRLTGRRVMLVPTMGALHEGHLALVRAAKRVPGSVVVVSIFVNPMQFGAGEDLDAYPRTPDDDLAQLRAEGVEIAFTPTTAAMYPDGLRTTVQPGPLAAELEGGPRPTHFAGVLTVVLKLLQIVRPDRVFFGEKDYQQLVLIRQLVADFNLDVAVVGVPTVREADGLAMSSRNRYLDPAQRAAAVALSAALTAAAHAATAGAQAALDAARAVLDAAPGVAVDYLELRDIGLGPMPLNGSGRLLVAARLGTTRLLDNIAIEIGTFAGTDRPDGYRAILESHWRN

The experiment addresses Pantothenate synthetase (Mycobacterium tuberculosis (strain ATCC 25618 / H37Rv)) (UniProt P9WIL5). The experiment in a line: Recombinant Mtb pantothenate synthetase (PanC) inhibitors, coupled enzyme, confirmatory (AID 375).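 Also: 0% = full reaction with vehicle and 100% = no enzyme background.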 Particulars: coupled enzyme assay; at 10 µM, stronger effect = higher value.
With `COc1ccc(CC(=O)OCn2nnc3ccccc3c2=O)cc1`, the inhibition (commonly the change of the read-out against control, counted positive when it falls) is 4%.
As for `CCCCCn1c(N2CCN(Cc3ccccc3)CC2)nc2c1c(=O)[nH]c(=O)n2C`, the inhibition is 6%.
The value for `COc1ccccc1S(=O)(=O)Cc1ccc(C(=O)N2CCOCC2)o1` was 0%.
The value for `COc1ccc(-c2cc3c(=O)n(CC(=O)NC4CCN(Cc5ccccc5)CC4)ncn3n2)cc1` was 1%.
For `Cc1[nH]nc(N=CC2=C(O)CC(C)(C)CC2=O)c1-c1ccc(Cl)cc1` the value was 0%.
For the molecule `O=C(O)COc1ccc(Oc2ccccc2)cc1`, the inhibition was 3%.
`Cc1cccc(NCc2ccccc2O)c1`: the inhibition was 3%.
On to `CC(=O)c1c(C)[nH]c(C(=O)N2CCN(C(=O)c3ccco3)CC2)c1C`, for which the inhibition was 0%.
The value for `CCOc1cccc(C(=O)Nc2cccc(-c3nc4ncccc4o3)c2C)c1` was 10%; that for `COc1ccccc1NC1=NC2(CCCC2)N=C(N)N1` was 0%; that for `Cn1c(=O)c2c(nc(NCCCO)n2Cc2cccc(Br)c2)n(C)c1=O` was 3%.
Consider `COc1ccc(-n2c(Cc3cccn3C)nnc2SCC(=O)Nc2ccc(Cl)cc2)cc1`, for which the inhibition is 0%.
The value for `CCOC(=O)N1CCC(N(C(=O)Nc2ccc(Cl)c(Cl)c2)C(C)CC)CC1` (stereo not given) was 4%; that for `CN(C)C=Nc1nonc1N` was 10%; that for `c1ccc(-c2cc(CSc3nc4ccccc4[nH]3)on2)cc1` was 0%.
For `c1ccn2c(SCc3ccc4c(c3)OCCO4)nnc2c1` the value was 1%; for `Cn1nnnc1SCC(=O)N1CCN(c2cccc(Cl)c2)CC1`, 2%.
For `Cc1ccc(S(=O)(=O)N2CCC(C(=O)N3CCC[C@H]3C(=O)NCc3ccccc3)CC2)cc1`, the inhibition was 0%.
For `CCC(C)(C(=O)NC1CCCC1)N(Cc1cccs1)C(=O)Cc1cccs1` (stereo not given) the value was 0%; for `COc1ccc(NS(=O)(=O)c2ccc(N)cc2)nn1`, 1%; for `O=C1C2CCCN2C(c2ccccc2)N1c1ccc(Cl)cc1` (stereo not given), 1%.
Regarding `CCC(C(=O)NC1CCCC1)N(Cc1ccco1)C(=O)Cn1nnc(-c2ccc(C)cc2)n1` (stereo not given), the inhibition was 5%.
The value for `Cc1ccc(SCC(=O)NCCN2C(=O)CSC2=O)c(C)c1` was 0%; that for `CC1(C)CC(=O)C2=C(C1)N(CC1CCCO1)C(=O)C2(O)C(F)(F)F` (stereo not given) was 0%.
The value for `CC(C)=CCCC(C)NC(=O)NC1CCCCC1` (stereo not given) was 0%; that for `CCCCn1c(CN2CCN(c3cccc(Cl)c3)CC2)nc2c1c(=O)n(C)c(=O)n2C` was 6%; that for `O=C(CCN1C(=O)COc2ccccc21)NCCN1CCN(c2cccc(Cl)c2)CC1` was 0%.
The value for `COc1cc2nc(C3CCC3)n(NC(=O)C3CCCC(OC)C3)c(=O)c2cc1OC` (stereo not given) was 2%; that for `CC1(C)CC(=O)C(CC(=O)NC(=O)NCc2ccccc2)=C(O)C1` was 0%.
Consider `CCCCOCP(=O)(CCCC)COCCCC`, for which the inhibition is 1%.
For `O=C(NCC(=O)N(c1ccc2c(c1)OCCO2)C(C(=O)NC1CCCC1)c1ccco1)c1ccco1` (stereo not given) the value was 6%; for `COc1ccc(NC(=O)CCc2nc(-c3ccccc3F)no2)cc1`, 0%.
The value for `O=C(CSCc1ccccn1)Nc1ccccc1` was 0%; that for `COc1cccc2c1C(=O)c1c(O)c3c(c(O)c1C2=O)C[C@@](O)(C(=O)CO)C[C@@H]3O[C@H]1C[C@H](N)[C@H](O)[C@H](C)O1` was 5%.
For `CC1=C(C#N)C(=O)NC(C)(C)C1` the value was 0%; for `O=C(NC1CCCc2ccccc21)C1CCN(S(=O)(=O)c2cnc[nH]2)CC1` (stereo not given), 2%; for `O=C1CC(C(=O)Nc2ccccc2)C2(CCCC2)O1` (stereo not given), 2%.
In the case of `CCc1nc(N[C@@H](Cc2c[nH]c3ccccc23)C(=O)O)c2oc3ccccc3c2n1`, the inhibition was 13%.
For `O=S(=O)(NCc1ccccc1)c1ccc2c(c1)OCCO2` the value was 0%.
Regarding `O=C1CNCc2[nH]c3ccccc3c2N1c1ccccc1`, the inhibition is 0%.
